The values below come from PubChem BioAssay.

Test [1] can be described thus: antimalarial activity against Dd2 strain (AID 2302;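 active means growth inhibition above 50% at the single 2 µM test dose, taken to imply half-maximal potency below 2 µM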;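 further: 0% = DMSO untreated growth and 100% = chloroquine plus artemisinin killed control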). Particulars: P. falciparum Dd2 in RBCs, LDH growth readout, 72 h; at 2 µM; hits give high values.
Test [2] is described as follows: HepG2 cytotoxicity, primary screen, cytotoxicity control for P. falciparum antimalarial project, cell-based, ATP luminescence (AID 2303;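 active means inhibition above 50%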;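 further: 0% = DMSO wells and 100% = digitonin-killed cells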). Particulars: HepG2 viability, 24-48 h, at 10 µM, hits give high values.
The target in test [3] is L-lactate dehydrogenase (Plasmodium falciparum (isolate CDC / Honduras)) (UniProt Q27743). In words: PfLDH activity inhibition – cell lysate, 3D7 strain, counter-screen for P. falciparum growth inhibition project (AID 2304).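 Further: 0% = vehicle and 100% = reference inhibitor.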 The conditions noted are these: P. falciparum 3D7 crude extract, LDH APAD/NBT absorbance; at 2 µM; hits give high values. For orientation: Counterscreens check selectivity or assay interference.

Test [4] can be described thus: inhibition of 3D7 malaria parasite growth – strain 3D7 (AID 2306).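 Further: 0% = DMSO wells and 100% = chloroquine plus artemisinin control wells.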 The conditions noted are these: P. falciparum 3D7 erythrocytic growth, LDH absorbance, 72 h; at 2 µM; hits give high values.
The target in test [5] is Calcium-dependent protein kinase 1 (Plasmodium falciparum (isolate 3D7)) (UniProt P62344). In words: PfCDPK1 kinase inhibitors, biochemical, TCAMS library (AID 1159585; cut-off not given, nearly all actives have IC50 up to about 0.98 µM;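 further: inhibitors leave more ATP so luminescence rises with inhibition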). The conditions noted are these: recombinant PfCDPK1, Kinase-Glo ATP depletion luminescence.
The target in test [6] is Plasmodium falciparum protein kinase 6 (PK6, PF3D7_1337100) (UniProt Q8IDW1). Nature of the test: PfPK6 kinase inhibitors, biochemical, TCAMS library (AID 1159586). The conditions noted are these: recombinant PfPK6, Kinase-Glo ATP depletion luminescence. Background: Kinase-Glo measures the ATP left after a reaction by luminescence.
Test [7] deals with Protein kinase 7 (PK7), Plasmodium falciparum 3D7 (PF3D7_0213400) (UniProt Q7YTF7). In words: inhibition of Plasmodium PK7 catalytic activity – biochemical, TCAMS antimalarial set, Kinase-Glo luminescence (AID 1159587). Particulars: recombinant PfPK7, Kinase-Glo ATP depletion luminescence.
The target of test [8] is Calcium-dependent protein kinase 4 (Plasmodium falciparum (isolate 3D7)) (UniProt Q8IBS5). In words: PfCDPK4 kinase inhibitors, biochemical, TCAMS library (AID 1159588; cut-off not given, nearly all actives have IC50 up to about 0.91 µM). The conditions noted are these: recombinant PfCDPK4, Kinase-Glo ATP depletion luminescence.

Structures are written as SMILES. “And” between values parts separate entries of the source, which are not always exact repeats. Identical values can stand only once. Unmarked numbers belong to inactive results. For part of these data: Measured potencies and affinities stand elsewhere. The source made the active and inactive calls. Unless noted, how the calls were made is not given here.

Chain of Calcium-dependent protein kinase 1 (Plasmodium falciparum (isolate 3D7)) (P62344 whole entry, looked up): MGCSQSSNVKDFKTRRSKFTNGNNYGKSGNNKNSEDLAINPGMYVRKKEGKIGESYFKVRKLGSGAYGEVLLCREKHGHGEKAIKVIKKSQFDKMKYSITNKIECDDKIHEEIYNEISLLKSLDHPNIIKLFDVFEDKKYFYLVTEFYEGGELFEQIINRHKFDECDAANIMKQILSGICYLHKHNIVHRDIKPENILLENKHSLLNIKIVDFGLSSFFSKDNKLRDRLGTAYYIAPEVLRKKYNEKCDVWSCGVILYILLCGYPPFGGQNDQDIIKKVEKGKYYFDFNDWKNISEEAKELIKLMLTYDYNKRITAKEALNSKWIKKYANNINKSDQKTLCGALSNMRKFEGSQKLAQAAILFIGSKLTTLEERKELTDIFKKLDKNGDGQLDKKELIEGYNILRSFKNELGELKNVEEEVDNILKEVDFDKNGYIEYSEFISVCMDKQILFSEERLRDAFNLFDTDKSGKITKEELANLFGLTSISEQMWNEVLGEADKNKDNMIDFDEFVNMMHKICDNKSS
Chain of L-lactate dehydrogenase (Plasmodium falciparum (isolate CDC / Honduras)) (Q27743 whole entry, looked up): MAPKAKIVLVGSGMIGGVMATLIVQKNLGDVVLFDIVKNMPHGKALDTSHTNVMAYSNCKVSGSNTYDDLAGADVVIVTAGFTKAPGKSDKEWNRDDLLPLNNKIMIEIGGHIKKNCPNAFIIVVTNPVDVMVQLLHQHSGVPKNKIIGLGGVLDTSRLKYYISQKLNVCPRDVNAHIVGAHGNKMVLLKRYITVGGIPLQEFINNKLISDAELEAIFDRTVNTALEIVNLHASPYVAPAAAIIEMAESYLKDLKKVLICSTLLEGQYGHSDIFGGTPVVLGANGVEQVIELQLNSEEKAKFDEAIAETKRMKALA
Chain of Plasmodium falciparum protein kinase 6 (PK6, PF3D7_1337100) (Q8IDW1 1-305): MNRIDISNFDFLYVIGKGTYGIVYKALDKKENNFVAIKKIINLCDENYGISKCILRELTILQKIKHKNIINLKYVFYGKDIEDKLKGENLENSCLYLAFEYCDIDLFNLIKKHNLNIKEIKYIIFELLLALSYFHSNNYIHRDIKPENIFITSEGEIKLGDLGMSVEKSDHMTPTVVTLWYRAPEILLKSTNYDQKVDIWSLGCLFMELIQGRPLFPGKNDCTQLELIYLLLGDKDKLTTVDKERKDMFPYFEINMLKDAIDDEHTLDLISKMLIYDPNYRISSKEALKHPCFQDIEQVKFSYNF
Chain of Protein kinase 7 (PK7), Plasmodium falciparum 3D7 (PF3D7_0213400) (Q7YTF7 1-343): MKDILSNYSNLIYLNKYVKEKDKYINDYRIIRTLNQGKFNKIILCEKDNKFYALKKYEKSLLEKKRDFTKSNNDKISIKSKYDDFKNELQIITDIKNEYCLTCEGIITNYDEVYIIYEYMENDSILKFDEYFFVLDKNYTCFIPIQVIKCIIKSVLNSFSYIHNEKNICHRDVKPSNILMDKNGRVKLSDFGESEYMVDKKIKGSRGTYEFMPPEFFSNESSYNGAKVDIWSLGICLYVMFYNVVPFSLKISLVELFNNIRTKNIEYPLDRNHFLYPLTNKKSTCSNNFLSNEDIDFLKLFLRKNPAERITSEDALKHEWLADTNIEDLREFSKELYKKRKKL
Chain of Calcium-dependent protein kinase 4 (Plasmodium falciparum (isolate 3D7)) (Q8IBS5 whole entry, looked up): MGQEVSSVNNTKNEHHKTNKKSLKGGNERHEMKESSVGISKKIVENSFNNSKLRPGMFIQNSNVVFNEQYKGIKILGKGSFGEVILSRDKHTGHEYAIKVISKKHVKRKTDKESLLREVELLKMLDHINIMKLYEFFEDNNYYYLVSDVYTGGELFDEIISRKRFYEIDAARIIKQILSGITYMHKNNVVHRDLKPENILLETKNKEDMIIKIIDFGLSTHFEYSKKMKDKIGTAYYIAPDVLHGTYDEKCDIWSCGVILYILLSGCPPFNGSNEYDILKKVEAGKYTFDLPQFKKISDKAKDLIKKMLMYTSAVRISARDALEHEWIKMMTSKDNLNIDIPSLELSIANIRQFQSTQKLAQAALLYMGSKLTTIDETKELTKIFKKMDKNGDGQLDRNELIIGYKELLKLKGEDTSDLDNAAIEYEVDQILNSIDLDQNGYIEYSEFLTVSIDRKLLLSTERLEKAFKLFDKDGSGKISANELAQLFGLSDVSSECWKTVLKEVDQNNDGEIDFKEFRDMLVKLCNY

As for `O=C(NC1CCC(CN2CCC(c3c[nH]c4ccccc34)CC2)CC1)c1ccc(-c2ccccc2[N+](=O)[O-])o1` (stereo not drawn), the growth inhibition was 34% in test [1] and 100% (active) in test [4]. The results for the inhibition in test [2] and in test [3] were 24% and -2%, respectively. The outcome in test [5], in test [6], in test [7] and in test [8] was inactive.

For `COC(=O)c1ccc(CC(C)NCC(O)c2cccc(C(F)(F)F)c2)c(OC)c1` (stereo not drawn), the growth inhibition in test [1] is 98% (active); in test [4], 100% (active). The values for the inhibition in test [2] and in test [3] were 5% and 7%, respectively. In addition, the outcome in test [5], in test [6], in test [7] and in test [8] was inactive.

On to `CC[C@H]1CN2CC[C@H]1C[C@H]2[C@H](O)c1cc(-c2ccc(Cl)c(Cl)c2)nc2ccc(OC)cc12`, for which the growth inhibition in test [1] was 99% (active); in test [4], 98% (active). For the same molecule, the figures for the inhibition in test [2] and in test [3] were 17% and 6%, respectively. Further, the outcome in test [5], in test [6], in test [7] and in test [8] was inactive.

Turning to `CN1CC=C(c2c[nH]c3ccc(-c4ccccc4)cc23)CC1`, the growth inhibition in test [1] is 60% (active); in test [4] it was 93% (active). Besides, the inhibition (commonly the relative decrease from the control value, in per cent) in test [2] is 14%; in test [3], -1%. Also, the outcome in test [5], in test [6], in test [7] and in test [8] was inactive.

As for `O=C(/C=C/c1ccc(Cl)cc1Cl)NC1CCC(CN2CCC(c3c[nH]c4ccccc34)CC2)CC1` (stereo not drawn), the growth inhibition in test [1] was 79% (active); in test [4] it was 101% (active). Further, the inhibition in test [2] was 37%; in test [3] it was 7%. In addition, the outcome in test [5], in test [6], in test [7] and in test [8] was inactive.

For the molecule `CN(c1cc(NC(=O)c2ccc(F)cc2)ccn1)C1CCN(Cc2cccc(C#N)c2)CC1`, the growth inhibition is 83% (active) in test [1] and 97% (active) in test [4]. Further, the inhibition in test [2] is 73% (active); in test [3] it was 1%. Besides, the result in test [5], in test [6], in test [7] and in test [8] was inactive.

As for `CN1CC[C@H](N(Cc2ccccc2F)c2ccc(C#N)c(Cl)c2)C1`, the values for the growth inhibition in test [1] and in test [4] were 68% (active) and 88% (active), respectively. Moreover, the inhibition in test [2] was 18%; in test [3], -6%. The result in test [5], in test [6], in test [7] and in test [8] was inactive.

In the case of `O=C(/C=C/c1ccc(Cl)cc1)NC1CCC(CN2CCC(c3c[nH]c4ccccc34)CC2)CC1` (stereo not drawn), the growth inhibition is 67% (active) and 90% (active) in test [1]; 99% (active) and 100% (active) in test [4]. Further, the inhibition is 39% and 40% in test [2]; -6% and 4% in test [3]. For the same molecule, the result in test [5], in test [6], in test [7] and in test [8] was inactive.

Turning to `O=C(CCc1ccco1)NC1CCN(CC2(c3ccc(Cl)cc3)CCC2)CC1`, the growth inhibition in test [1] was 67% (active); in test [4] it was 99% (active). Moreover, the figures for the inhibition in test [2] and in test [3] were -12% and -2%, respectively. Moreover, the result in test [5], in test [6], in test [7] and in test [8] was inactive.

For the molecule `CCCCn1c(C)c(C(=O)OCC)c2cc(OC(C)=O)c(Br)cc21`, the results for the growth inhibition in test [1] and in test [4] were 79% (active) and 98% (active), respectively. For the same molecule, the values for the inhibition in test [2] and in test [3] were -8% and -1%, respectively. The result in test [5], in test [6], in test [7] and in test [8] was inactive.

For `CCCCOC(C(=O)OCC1CCCN1C)(c1ccccc1)c1ccccc1` (stereo not drawn), the values for the growth inhibition in test [1] and in test [4] were 2% and 100% (active), respectively. Further, the results for the inhibition in test [2] and in test [3] were 3% and 6%, respectively. The outcome in test [5], in test [6], in test [7] and in test [8] was inactive.

`CC1(CCCCN2CC=C(c3c[nH]c4ccccc34)CC2)C(=O)Nc2ccccc21` (stereo not drawn): the growth inhibition in test [1] is 90% (active); in test [4], 94% (active). The inhibition in test [2] was 3%; in test [3], 4%. The outcome in test [5], in test [6], in test [7] and in test [8] was inactive.

In the case of `COc1ccc(C2CNCc3c2cc(OC)c(OC)c3Cl)cc1` (stereo not drawn), the values for the growth inhibition in test [1] and in test [4] were 3% and 98% (active), respectively. Besides, the inhibition in test [2] was 42%; in test [3], 2%. The outcome in test [5], in test [6], in test [7] and in test [8] was inactive.

Regarding `COc1ccc2[nH]cc(C3CCN(Cc4ccc(NC(=O)c5ccc(-c6ccccc6)cc5)cc4)CC3)c2c1`, the growth inhibition in test [1] was 72% (active); in test [4], 101% (active). Moreover, the values for the inhibition in test [2] and in test [3] were 24% and -6%, respectively. The result in test [5], in test [6], in test [7] and in test [8] was inactive.

`COCCNCc1cccc(-c2cccc(CN(C(=O)Nc3ccccc3)C3CCN(Cc4ccccc4)CC3)c2)c1`: the growth inhibition in test [1] was 65% (active); in test [4] it was 100% (active). Further, the inhibition in test [2] is 28%; in test [3], -1%. Also, the result in test [5], in test [6], in test [7] and in test [8] was inactive.

For the molecule `O=C(NC1CCC(CN2CCC(c3c[nH]c4ccccc34)CC2)CC1)c1[nH]c(=O)[nH]c(=O)c1F` (stereo not drawn), the growth inhibition was 59% (active) in test [1] and 99% (active) in test [4]. Also, the results for the inhibition in test [2] and in test [3] were 5% and -2%, respectively. Also, the outcome in test [5], in test [6], in test [7] and in test [8] was inactive.

`c1ccc(C(OCCC2CCN(Cc3cccc4cccnc34)CC2)c2ccccc2)cc1`: the growth inhibition in test [1] and in test [4] was 99% (active) throughout. Further, the inhibition in test [2] was 9%; in test [3], 0%. Further, the outcome in test [5], in test [6], in test [7] and in test [8] was inactive.

Take `O=C(NC1CCN(CC2(c3ccc(Cl)cc3)CCC2)CC1)c1ccn[nH]1`: the growth inhibition in test [1] was 43%; in test [4] it was 96% (active). In addition, the inhibition in test [2] was -7%; in test [3], -3%. Further, the result in test [5], in test [6], in test [7] and in test [8] was inactive.

With `CCCCCC(C)C(C)c1cc(O)c2c(c1)OC(C)(C)c1cnccc1-2` (stereo not drawn), the figures for the growth inhibition in test [1] and in test [4] were 74% (active) and 94% (active), respectively. For the same molecule, the inhibition is 7% in test [2] and -3% in test [3]. In addition, the result in test [5], in test [6], in test [7] and in test [8] was inactive.

`O=C(COc1ccc(Cl)cc1)N1CCC(CN2CCC(c3c[nH]c4ccccc34)CC2)CC1`: the figures for the growth inhibition in test [1] and in test [4] were 13% and 89% (active), respectively. Further, the inhibition was 48% in test [2] and 1% in test [3]. Moreover, the result in test [5], in test [6], in test [7] and in test [8] was inactive.

For `CC(Cc1ccc(NC(=O)CCCc2ccccc2)cc1)NCCc1cccc(Cl)c1` (stereo not drawn), the growth inhibition in test [1] is 3%; in test [4] it was 94% (active). Besides, the results for the inhibition in test [2] and in test [3] were 12% and -5%, respectively. Also, the result in test [5], in test [6], in test [7] and in test [8] was inactive.
